# Hits are enriched below; roughly 1.9% of the tested compounds scored in any of these assays.
# RXFP1 antagonist – RXFP1 (human) relaxin receptor antagonism. activity change, negative = inhibition, % at 57.5 µM. HEK293-RXFP1, relaxin-stimulated cAMP HTRF, 30 min; hits give low values. 350,000 tested, 0.59% active;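 active = activity change of -60% or lower, but not beyond a set lower limit; inconclusive = change between -60% and -40%, or beyond the set limit; inactive = change above -40%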
# Target sequence (Q9HBX9 whole entry, looked up): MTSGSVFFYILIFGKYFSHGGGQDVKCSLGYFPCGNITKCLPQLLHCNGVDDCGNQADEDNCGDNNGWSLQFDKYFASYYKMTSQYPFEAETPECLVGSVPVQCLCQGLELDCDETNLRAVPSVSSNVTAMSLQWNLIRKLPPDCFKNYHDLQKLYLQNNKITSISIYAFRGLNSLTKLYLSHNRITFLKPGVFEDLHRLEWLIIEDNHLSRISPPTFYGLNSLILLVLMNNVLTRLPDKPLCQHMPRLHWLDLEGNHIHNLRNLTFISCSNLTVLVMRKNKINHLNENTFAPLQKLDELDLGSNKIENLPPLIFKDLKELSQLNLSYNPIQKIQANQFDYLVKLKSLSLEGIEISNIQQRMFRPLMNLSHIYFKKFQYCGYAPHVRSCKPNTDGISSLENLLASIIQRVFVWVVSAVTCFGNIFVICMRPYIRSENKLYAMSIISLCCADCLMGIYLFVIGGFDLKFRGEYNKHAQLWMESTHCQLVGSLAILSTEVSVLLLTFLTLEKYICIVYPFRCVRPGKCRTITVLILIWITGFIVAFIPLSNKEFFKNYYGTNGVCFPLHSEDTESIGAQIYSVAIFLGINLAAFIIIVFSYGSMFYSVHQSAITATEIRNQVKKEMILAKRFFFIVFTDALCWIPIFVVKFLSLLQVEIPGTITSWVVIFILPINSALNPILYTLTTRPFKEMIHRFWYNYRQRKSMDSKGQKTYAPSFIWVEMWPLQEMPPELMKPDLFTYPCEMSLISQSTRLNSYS
# RXFP1 agonist – agonists of human relaxin receptor RXFP1; Q9HBX9; HEK293T-RXFP1 cAMP TR-FRET, 30 min; response scale: percent of porcine relaxin response, buffer zero; Potency, µM (series often up to 57.5 µM), usual class: activators; 370,000 tested, 0.3% active; also: nearly all actives have a fitted effect of over 60% in size
#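 HEK293T cells stably expressing RXFP1 were pretreated with the PDE4 inhibitor Ro 20174, exposed to compounds for 30 min at 37C, lysed, and cAMP was read by TR-FRET. Data normalized to buffer (basal) and 29 nM porcine relaxin (100%).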
# NPSR antagonist – blocks cAMP signaling of the human neuropeptide S receptor. CHO-NPSR cells, cAMP TR-FRET, antagonist mode. Potency, µM (doses to about 38.3 µM), usual class: inhibitors. Q6W5P4. 220,000 tested, 1% active; also: nearly all actives have a fitted effect of over 50% in size
# Giardia kill – Giardia lamblia killing. Giardia lamblia trophozoite viability. activity change, % at 7.66 µM, hits read low. 340,000 tested, 0.15% active. AID 540267; in the data active = activity change below about -80%; inconclusive = between about -30% and that limit;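 also: parasites exposed to compound for two days anaerobically before the ATP read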
#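 Luminescence from cellular ATP indicates surviving trophozoites (100 cells/well) following 48 hrs anaerobic compound treatment at 37 deg C; signal develops 15-30 min at room temperature.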
# BRCA1 expr up – activators of BRCA1 expression; MCF7-BRCA1-FFLuc reporter, luminescence, 48 h; response scale: scaled: vehicle 0%, 10 µM genistein 100%; Potency, µM (highest dose often 46.1 µM), actives largely listed as activators; 380,000 tested, 1.1% active; AID 624202; also: nearly all actives have a fitted effect of over 80% in size
#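 48 h compound treatment of MCF7-BRCA1-FFLuc cells (phenol-red free MEM, 37 °C), then 15 min with luciferase substrate and luminescence imaging.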
# IL-2 act – activators of IL-2; 360,000 tested, 0.065% active; IL-2 activation reporter assay, cell-based qHTS; stimulated with anti-CD3/CD4/CD28 beads; in transgenic mouse T cells; AID 652025; activation, % (series mostly up to about 46 µM); in the data active = activation above about 50%; inconclusive = mostly about 30% to 49%
#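 Readout: EGFP and DsRed signals by fluorescent plate cytometry. Unstimulated transgenic mouse T cells received compound 60 min before antibody-bead stimulation, then incubated 18 h at 37 degrees C.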
# Hits are given with their value; n = inactive; u = inconclusive; x = no result shown. Unless noted, calls follow the shape of the dose curve; as a rule, active = well fitted curve in the direction sought with a large enough effect; inconclusive = small, poorly fitted or top-dose-only effect, or another doubt; inactive = no such curve, though single readings can be large; an effect the other way counts as inactive or inconclusive.
SMILES,RXFP1 antagonist,RXFP1 agonist,NPSR antagonist,Giardia kill,BRCA1 expr up,IL-2 act
CCc1nc(SCc2ccc([N+](=O)[O-])cc2)n[nH]1,n,n,n,n,n,n
CCNc1nc(N)c(C(=O)C23CC4CC(CC(C4)C2)C3)s1,-68,n,n,n,n,n
O=C(COC(=O)c1ccccc1OCCOc1ccccc1)Nc1ccc(Br)cc1,x,x,x,x,n,x
Cc1cc(NC(=O)COC(=O)c2ccccc2OCCOc2ccccc2)ccc1Br,x,x,x,x,n,x
C=C(C)CNC(=S)Nc1nc2c(cc1C(=O)OCC)CCCC2,n,n,n,n,7.1µM,n
CN(C)/C=C1\C(=O)N(c2ccc(Cl)cc2)CS1(=O)=O,n,n,n,n,7.9µM,n
Nc1ccc2cc3[nH]c4cc(N)ccc4c3nc2c1,n,x,x,n,n,424.3
CCOc1ccc(OCC)c(NC(=O)c2csc3c2CCCC3)c1,u,n,x,x,x,x
CCOn1c(=O)c(-c2cc3ccccc3o2)[n+]([O-])c2ccccc21,n,n,n,n,n,51.9
C(=C\c1ccnc2ccccc12)/c1ccc2c(c1)OCO2,x,x,x,x,n,x
Cc1cc([N+](C)(C)C)cc(C)c1/C=C/c1ccnc2ccccc12,x,x,x,x,n,x
Cc1cccc(/C=C/C(=O)c2cc(Br)ccc(=O)c2O)c1,n,n,10µM,n,n,n
CC(NC(=O)c1cc(COc2ccc(-n3cncn3)cc2)on1)c1ccc(F)cc1 (stereo not given),n,x,x,x,12.6µM,n
CC1CCCC(NC(=O)CSc2ccc(F)cc2)C1C (stereo not given),n,n,n,n,n,n
COc1cccc(/C=C/c2nc3ccccc3nc2/C=C/c2cccc(OC)c2OC)c1OC,x,x,x,x,n,x
O=C(N/N=C/c1c[nH]c2ccccc12)c1ccc(O)c(O)c1,n,n,x,n,n,n
CCCOc1ccc(-c2nnc(N)s2)cc1,n,n,n,n,4.47µM,n
Cc1ccc(CN=C2Nc3ccccc3CS2)cc1,n,n,n,n,u,n
CC1CCc2nc(NC(=O)Cc3cccs3)sc2C1 (stereo not given),n,n,n,n,5.62µM,n
Nc1nc(N)nc(COc2ccccc2)n1,n,n,n,n,4.47µM,n
N#CC1=C2SCN(Cc3ccccc3)CN2C(=O)CC1c1cccs1 (stereo not given),n,25µM,u,n,n,n
O=C(NNc1nc2ccccc2s1)C1CC1,n,n,n,n,n,n
CN1CCCC(CC2Oc3ccccc3Sc3ccccc32)C1 (stereo not given),-81,n,n,n,n,n
Cc1cccc(-c2nc(CSc3nncn4c3cc3oc(C)cc34)c(C)o2)c1,n,n,x,x,x,x
COc1ccc(C#Cc2cnc(Cl)c3cncnc23)cc1OC,x,x,x,n,n,x
SMILES,RXFP1 antagonist,RXFP1 agonist,NPSR antagonist,Giardia kill,BRCA1 expr up,IL-2 act
CCOC(=O)N=Nc1c(O)n(CC(=O)OC)c2ccccc12,n,n,n,n,n,n
COc1ccc(-n2nc([N+](=O)[O-])c(=NCc3ccc4c(c3)OCO4)n2O)cc1,x,n,n,-92,u,n
COc1ccc(CCn2c(O)cc3nn(-c4nc5ccccc5s4)c(=O)c-3c2C)cc1,-70,n,n,n,n,n
Cc1cc(NC(=O)c2cccc(Br)c2)n[nH]1,x,n,x,n,11µM,n
CC1(C)CC(=O)C=C(c2ccc(-c3ccccc3)cc2)C1,x,n,x,n,10µM,n
Cc1ccc2nc(-c3ccccn3)c(Nc3ccccc3C)n2c1,u,n,13µM,n,n,n
CC(=O)c1ccc2oc3ccccc3c(=O)c2c1,x,n,x,n,7.94µM,n
O=C(NCc1ccco1)Nc1ccc(Br)cc1Cl,n,n,n,n,13µM,n
O=C(COc1ccc(Cl)cc1)Nc1ncc([N+](=O)[O-])s1,n,n,n,-86,u,n
O=C(Nc1ccc(Br)cc1)c1cc(S(=O)(=O)N2CCc3ccccc32)ccc1F,n,n,x,x,x,x
Cc1ccc(NC(=O)Cn2c(=O)n(CCCCC(=O)NCc3ccccc3Cl)c(=O)c3ccccc32)cc1C,x,n,x,x,n,x
Cc1ccc2ncnc(NCc3ccco3)c2c1,x,x,x,n,n,x
C/C(=N/NC(=O)c1cccs1)c1ccco1,n,n,n,n,13µM,n
CCCCOc1ccccc1CC1C(=O)Nc2ccc(Br)cc21 (stereo not given),x,n,x,x,x,x
CCOc1cc(C2Nc3ccccc3C(=O)N2Cc2ccco2)ccc1O (stereo not given),x,x,x,n,n,x
Cc1ccc(S(=O)(=O)ON=C2CCN(S(=O)(=O)c3ccccc3)CC2)cc1,n,n,n,n,n,n
COc1ccccc1NC(=O)c1nc(SCc2ccccc2F)ncc1Cl,x,x,x,x,n,x
CCn1c2ccccc2c2cc(CN3CCN(Cc4cc(OC)c(O)c(OC)c4)CC3)ccc21,-67,n,x,x,x,x
O=C(Nc1nc(=O)c2ccccc2s1)c1ccc(F)cc1,n,n,u,n,n,n
O=S(=O)(Nc1ccc(-c2nc3cccnc3s2)cc1)c1ccc(Cl)s1,n,n,n,n,n,n
CCOC(=O)c1ccccc1S(=O)(=O)N1CCN(c2nc(-c3cccs3)nc3ccccc23)CC1,x,x,x,n,n,x
CN(c1ccccc1)c1nc(N)c([N+](=O)[O-])c(N2CCCCC2)n1,n,n,n,n,n,n
O=C(O)COc1ccccc1/C=C1\C(=O)Nc2ccc(Br)cc21,n,n,x,n,n,n
CC1CCN(C(=O)CSc2nc3ccccc3[nH]2)CC1,n,n,n,n,3.5µM,n
CCOC(=O)/C=c1/s/c(=C/c2ccc3cc(OC)ccc3c2)c(=O)n1CC(=O)NCc1ccc2c(c1)OCO2,-78.6,x,x,n,n,n
SMILES,RXFP1 antagonist,RXFP1 agonist,NPSR antagonist,Giardia kill,BRCA1 expr up,IL-2 act
CCN1C=CC(=C2C(=O)c3ccccc3C2=O)C=C1,n,n,n,-94,u,n
O=[N+]([O-])c1cc2cccnc2c2ncccc12,n,n,n,-88,n,n
CC(C)(C)c1cc(C(=O)CCN2CCOCC2)cc(C(C)(C)C)c1O,-83,n,x,n,n,n
COc1ccccc1OCCn1c(CCNC(=O)C2CCCCC2)nc2ccccc21,x,x,x,n,n,x
O=C(COC(=O)CNC(=O)c1ccccc1)NC12CC3CC(CC(C3)C1)C2,n,x,x,x,n,n
O=C(CN1C(=O)COc2ccc(S(=O)(=O)N3CCCCCC3)cc21)NCCc1ccccc1,n,n,x,x,x,x
Nc1c(Br)cc(/C=C2\C=Cc3ccccc32)cc1Br,x,x,x,x,n,x
Cc1ccc(N2CC3=C(C2=O)C(c2ccc(Br)cc2)NC(=O)N3C)cc1 (stereo not given),x,n,x,x,n,x
O=[N+]([O-])c1ccc(O)c(C=Nc2cccc3ccccc23)c1,-96,n,x,n,n,n

# Bioassay records from PubChem.
